# Laboratory results from the antibiotic and cytotoxicity screens of Wong et al. (2023).
# Screen size: about 39,000 compounds; about 1,500 (3.8%) were called active. The sample holds actives, similar compounds and a random draw of the others, so the mix is not that of the screen.
# Test system: HSkMC (human skeletal muscle cells)
# Test: cytotoxicity call (relative viability < 0.9)
# Conditions: 10 µM
row,SMILES,cytotoxicity call
1,C[C@@H]1CN([C@H](C)CO)C(=O)Cc2cc(NC(=O)Cc3cn(C)c4ccccc34)ccc2O[C@@H]1CN(C)Cc1ccc(C(F)(F)F)cc1,inactive
2,C[C@@H]1CN([C@H](C)CO)C(=O)c2cccc(NC(=O)c3ccncc3)c2O[C@H]1CN(C)S(=O)(=O)c1ccccc1,inactive
3,C[C@H](CO)N1C[C@H](C)[C@H](CN(C)C(=O)Nc2ccc3c(c2)OCO3)Oc2ccc(NC(=O)Nc3ccc(C(F)(F)F)cc3)cc2C1=O,inactive
4,Cc1cc(N)n(-c2nc(=O)c(C)c(C)[nH]2)n1,inactive
5,Cc1noc(C)c1NC(=O)N(C)C[C@@H]1Oc2ccc(NS(=O)(=O)c3c(C)noc3C)cc2CC(=O)N([C@H](C)CO)C[C@H]1C,inactive
6,Cn1cnc(S(=O)(=O)N2C[C@@H](O)COC[C@@H]3O[C@H](CC(=O)NCc4cccc(F)c4)CC[C@H]32)c1,inactive
7,COc1ccc(S(=O)(=O)Nc2ccc3c(c2)CC(=O)N([C@@H](C)CO)C[C@H](C)[C@@H](CN(C)S(=O)(=O)c2ccc(OC)cc2)O3)cc1,inactive
8,CC(C)(C)[S@](=O)N1Cc2cc(C(=O)N[C@H]3CCN(Cc4ccccc4)C3)nc(-c3cccc(-c4cccnc4)c3)c2[C@@H]1CCO,inactive
9,COc1ccc(CN(C)C[C@@H]2OCCCC[C@@H](C)Oc3ccc(NC(=O)Nc4cccc5ccccc45)cc3C(=O)N([C@H](C)CO)C[C@H]2C)cc1,active
10,C[C@H](CO)N1C[C@H](C)[C@@H](CN(C)S(=O)(=O)c2cccs2)Oc2ccc(NS(C)(=O)=O)cc2C1=O,inactive
11,C[C@@H]1CCCCO[C@H](CN(C)CC2CCCCC2)[C@H](C)CN([C@H](C)CO)C(=O)c2cc(NC(=O)c3ccccc3)ccc2O1,inactive
12,C[C@H](CO)N1C[C@H](C)[C@H](CN(C)Cc2ccccc2)Oc2ccc(NS(=O)(=O)c3cn(C)cn3)cc2CC1=O,inactive
13,CNC[C@@H]1Oc2ccc(NS(=O)(=O)c3cn(C)cn3)cc2C(=O)N([C@H](C)CO)C[C@H]1C,inactive
14,COc1cccc(S(=O)(=O)N(C)C[C@@H]2Oc3ncc(C#CCN(C)C)cc3C(=O)N([C@@H](C)CO)C[C@@H]2C)c1,inactive
15,COc1ccc(S(=O)(=O)Nc2ccc3c(c2)C(=O)N([C@H](C)CO)C[C@H](C)[C@@H](CN(C)C(=O)Nc2c(C)noc2C)OCCCC[C@H](C)O3)cc1,inactive
16,C/C(=C\CO)CC[C@H](C)CCC[C@H](C)CCCC(C)C,inactive
17,C[C@@H]1CCCCO[C@H](CN(C)C(=O)Nc2cccc3ccccc23)[C@H](C)CN([C@H](C)CO)C(=O)c2cc(NS(=O)(=O)c3cccs3)ccc2O1,active
18,COc1ccc(CN(C)C[C@H]2Oc3c(NS(C)(=O)=O)cccc3C(=O)N([C@H](C)CO)C[C@H]2C)cc1,inactive
19,C[C@H](CO)N1C[C@H](C)[C@@H](CN(C)Cc2ccc(Cl)c(Cl)c2)Oc2ccc(NS(=O)(=O)c3ccc(F)cc3)cc2CC1=O,inactive
20,C[C@H](CO)N1C[C@H](C)[C@H](CN(C)S(=O)(=O)c2cn(C)cn2)Oc2ccc(NC(=O)CCCCCC(=O)Nc3ccccc3N)cc2C1=O,inactive

row,SMILES,cytotoxicity call
1,CCN1CCN(c2ccc(Nc3cc(N(C)C(=O)Nc4c(Cl)c(OC)cc(OC)c4Cl)ncn3)cc2)CC1,active
2,O=C(/C=C/c1ccc(O)c(O)c1)O[C@@H]1C[C@](OC(=O)/C=C/c2ccc(O)c(O)c2)(C(=O)O)C[C@@H](OC(=O)/C=C/c2ccc(O)c(O)c2)[C@H]1O,inactive
3,C[C@H](CO)N1C[C@H](C)[C@@H](CN(C)Cc2ccc(C(F)(F)F)cc2)Oc2ccc(NC(=O)Nc3ccc(C(F)(F)F)cc3)cc2CC1=O,active
4,Cc1ccc(S(=O)(=O)N(C)C[C@H]2Oc3ccc(NC(=O)CCCN(C)C)cc3CC(=O)N([C@@H](C)CO)C[C@@H]2C)cc1,inactive
5,C[C@@H]1CN([C@@H](C)CO)C(=O)c2cccc(NC(=O)Nc3cccc4ccccc34)c2O[C@H]1CN(C)C(=O)Nc1cccc2ccccc12,inactive
6,CO[C@@]1(NC(=O)[C@@H](C(=O)O)c2ccc(O)cc2)C(=O)N2C(C(=O)O)=C(CSc3nnnn3C)CO[C@@H]21,inactive
7,CC(C)(C(=O)O)c1ccc(C(O)CCCN2CCC(C(O)(c3ccccc3)c3ccccc3)CC2)cc1.Cl (stereo not given),inactive
8,O=C1c2c(O)ccc(O)c2C(=O)c2c(NCCNCCO)ccc(NCCNCCO)c21,active
9,O=C(Nc1ccc(-c2nc3cc(NC(=O)c4ccccc4[N+](=O)[O-])ccc3o2)cc1)c1ccccc1[N+](=O)[O-],inactive
10,COCC(=O)N(C)C[C@H]1Oc2cc(C#Cc3cccnc3)ccc2S(=O)(=O)N([C@H](C)CO)C[C@@H]1C,inactive
11,C=CC[C@@H](CC(=O)N[C@@H](CO)Cc1ccccc1)C(=O)NC[C@@H](OC(=O)[C@@H](CC=C)Cc1ccc(F)cc1)c1ccccc1,inactive
12,CN1CCC(OC(c2ccccc2)c2ccccc2)CC1.Cl,inactive
13,C[C@@H]1CN([C@H](C)CO)C(=O)c2cc(NC(=O)Cc3cn(C)c4ccccc34)ccc2O[C@@H]1CN(C)Cc1ccc(Cl)c(Cl)c1,active
14,Cc1noc(C)c1S(=O)(=O)N(C)C[C@H]1Oc2ccc(NS(=O)(=O)c3cccs3)cc2CC(=O)N([C@H](C)CO)C[C@H]1C,inactive
15,COc1cc(N2CCC(N3CCN(C)CC3)CC2)ccc1Nc1ncc(Cl)c(Nc2ccccc2S(=O)(=O)C(C)C)n1,active
16,C[C@H](CO)N1C[C@H](C)[C@H](CN(C)S(=O)(=O)c2ccccc2)OCCCC[C@H](C)Oc2ccc(NS(C)(=O)=O)cc2C1=O,inactive
17,O=C(NCc1nc2ccccc2[nH]1)C1=C[C@@H](c2ccc(Br)cc2)C[C@@H](OCc2ccc(CO)cc2)O1,inactive
18,COc1ccc(cc1)CN1C[C@]2(CCN(CC2)C(=O)Nc2cccc(c2)F)c2c([nH]c3cc(ccc23)OC)[C@@H]1CO,inactive
19,C[C@H](CO)N1C[C@H](C)[C@H](CN(C)Cc2ccc(Oc3ccccc3)cc2)Oc2ccc(NC(=O)Nc3ccc(C(F)(F)F)cc3)cc2C1=O,active
20,C[C@H]1CCCCO[C@H](CN(C)Cc2ccc(Cl)c(Cl)c2)[C@@H](C)CN([C@@H](C)CO)C(=O)c2cc(NC(=O)Nc3ccc4c(c3)OCO4)ccc2O1,inactive
